# Measured values taken from PMC11006913.
# What was measured:
# Assay in all cases: PBM; 200 nM protein, PBS
# Conditions in all cases: dsDNA, one strand shown
# PRRX1 [1] = target: PRRX1 (Homo sapiens, UniProt P54821 80-166, F113S)
# ALX4 = ALX4 (Homo sapiens, UniProt Q9H161 200-286, Q225E)
# ALX1 [2] = target: ALX1 (Homo sapiens, UniProt Q15699 118-204, L144V)
# PAX4 = target: T1, PAX4 (Homo sapiens, UniProt O43316 9-242, R200Q)
# T1 sequence: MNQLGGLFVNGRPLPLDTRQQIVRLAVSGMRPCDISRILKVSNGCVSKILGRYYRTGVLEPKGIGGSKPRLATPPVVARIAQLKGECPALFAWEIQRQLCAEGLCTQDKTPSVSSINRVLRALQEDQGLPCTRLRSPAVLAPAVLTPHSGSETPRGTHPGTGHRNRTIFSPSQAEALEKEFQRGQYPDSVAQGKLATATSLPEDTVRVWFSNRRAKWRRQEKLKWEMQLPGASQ
# SHOX = SHOX (Homo sapiens, UniProt O15266 103-189, R173C)
# ALX1 [3] = target: ALX1 (Homo sapiens, UniProt Q15699 118-204, L144R)
# HESX1 [4] = target: HESX1 (Homo sapiens, UniProt Q9UBX0 95-180, R109Q)
# ALX3 [5] = target: ALX3 (Homo sapiens, UniProt O95076 139-225, L168Q)
# ALX3 [6] = target: ALX3 (Homo sapiens, UniProt O95076 139-225, L168V)
# ALX1 [7] = target: ALX1 (Homo sapiens, UniProt Q15699 118-204)
# HOXA2 [8] = target: HOXA2 (Homo sapiens, UniProt O43364 129-215, R185T)
# HOXA2 [9] = target: HOXA2 (Homo sapiens, UniProt O43364 129-215, R185K)
# HOXA2 [10] = target: HOXA2 (Homo sapiens, UniProt O43364 129-215, Y150S)
# PRRX1 [11] = target: PRRX1 (Homo sapiens, UniProt P54821 80-166)
# HOXA2 [12] = target: HOXA2 (Homo sapiens, UniProt O43364 129-215)
# HOXD13 [13] = target: HOXD13 (Homo sapiens, UniProt P35453 263-343, T313R)
# HOXD13 [14] = target: HOXD13 (Homo sapiens, UniProt P35453 263-343)
# HOXD13 [15] = target: HOXD13 (Homo sapiens, UniProt P35453 263-343, T313A)
# PROP1 [16] = target: PROP1 (Homo sapiens, UniProt O75360 56-141)
# PROP1 [17] = target: PROP1 (Homo sapiens, UniProt O75360 56-141, R99H)
# PROP1 [18] = target: PROP1 (Homo sapiens, UniProt O75360 56-141, F88S)
# HOXB6 [19] = target: HOXB6 (Homo sapiens, UniProt P17509 132-218, K202E)
# HESX1 [20] = target: HESX1 (Homo sapiens, UniProt Q9UBX0 95-180, F115L)
# HOXB6 [21] = target: HOXB6 (Homo sapiens, UniProt P17509 132-218)
# MSX2 [22] = target: MSX2 (Homo sapiens, UniProt P35548 130-214, R199I)
# MSX2 [23] = target: MSX2 (Homo sapiens, UniProt P35548 130-214)
# MSX2 [24] = target: MSX2 (Homo sapiens, UniProt P35548 130-214, F161Y)
# CRX = CRX (Homo sapiens, UniProt O43186 26-111, R41L)
# Chain of CRX (O43186 26-111 R41L): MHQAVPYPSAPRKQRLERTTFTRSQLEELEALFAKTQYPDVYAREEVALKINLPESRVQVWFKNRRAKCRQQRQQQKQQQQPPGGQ
# Chain of PRRX1 (Homo sapiens, UniProt P54821 80-166) (P54821 80-166): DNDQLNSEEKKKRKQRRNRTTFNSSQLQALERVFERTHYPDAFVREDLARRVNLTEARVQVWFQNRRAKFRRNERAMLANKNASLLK
# Chain of PROP1 (Homo sapiens, UniProt O75360 56-141) (O75360 56-141): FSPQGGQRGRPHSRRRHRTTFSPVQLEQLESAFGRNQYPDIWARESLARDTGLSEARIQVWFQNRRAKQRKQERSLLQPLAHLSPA
# Chain of PRRX1 (Homo sapiens, UniProt P54821 80-166, F113S) (P54821 80-166 F113S): as the sequence (P54821 80-166) above, with F34S counted along it
# Chain of PROP1 (Homo sapiens, UniProt O75360 56-141, F88S) (O75360 56-141 F88S): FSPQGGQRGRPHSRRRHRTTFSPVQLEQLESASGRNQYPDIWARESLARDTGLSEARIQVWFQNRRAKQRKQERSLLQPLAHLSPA
# Chain of PROP1 (Homo sapiens, UniProt O75360 56-141, R99H) (O75360 56-141 R99H): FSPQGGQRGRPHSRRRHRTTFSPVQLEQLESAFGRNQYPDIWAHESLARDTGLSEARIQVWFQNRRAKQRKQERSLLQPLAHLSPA
# Chain of HOXD13 (Homo sapiens, UniProt P35453 263-343, T313R) (P35453 263-343 T313R): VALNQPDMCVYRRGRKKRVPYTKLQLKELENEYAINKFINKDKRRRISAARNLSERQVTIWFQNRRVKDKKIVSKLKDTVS
# Chain of ALX1 (Homo sapiens, UniProt Q15699 118-204, L144R) (Q15699 118-204 L144R): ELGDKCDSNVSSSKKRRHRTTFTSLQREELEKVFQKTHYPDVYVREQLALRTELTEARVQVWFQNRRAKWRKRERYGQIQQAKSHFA
# Chain of HOXD13 (Homo sapiens, UniProt P35453 263-343, T313A) (P35453 263-343 T313A): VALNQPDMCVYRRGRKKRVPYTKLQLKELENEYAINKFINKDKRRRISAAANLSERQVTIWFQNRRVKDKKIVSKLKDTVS
# Chain of HOXD13 (Homo sapiens, UniProt P35453 263-343) (P35453 263-343): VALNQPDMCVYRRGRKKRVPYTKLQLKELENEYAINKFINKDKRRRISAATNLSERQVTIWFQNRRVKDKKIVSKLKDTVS
# Chain of ALX3 (Homo sapiens, UniProt O95076 139-225, L168V) (O95076 139-225 L168V): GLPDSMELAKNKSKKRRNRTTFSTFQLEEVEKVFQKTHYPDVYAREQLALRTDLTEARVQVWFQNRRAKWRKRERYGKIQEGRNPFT
# Chain of HESX1 (Homo sapiens, UniProt Q9UBX0 95-180, R109Q) (Q9UBX0 95-180 R109Q): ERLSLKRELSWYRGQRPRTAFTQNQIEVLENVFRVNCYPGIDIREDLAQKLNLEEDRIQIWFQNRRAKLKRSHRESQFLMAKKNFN
# Chain of HESX1 (Homo sapiens, UniProt Q9UBX0 95-180, F115L) (Q9UBX0 95-180 F115L): as the sequence (Q9UBX0 95-180 R109Q) above, with Q15R, F21L counted along it
# Chain of HOXB6 (Homo sapiens, UniProt P17509 132-218, K202E) (P17509 132-218 K202E): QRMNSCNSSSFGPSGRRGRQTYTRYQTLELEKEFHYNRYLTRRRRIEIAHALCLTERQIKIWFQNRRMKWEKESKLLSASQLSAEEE
# Chain of HOXA2 (Homo sapiens, UniProt O43364 129-215, Y150S) (O43364 129-215 Y150S): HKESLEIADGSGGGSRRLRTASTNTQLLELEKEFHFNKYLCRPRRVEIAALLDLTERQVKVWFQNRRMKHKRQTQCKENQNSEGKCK
# Chain of ALX1 (Homo sapiens, UniProt Q15699 118-204) (Q15699 118-204): as the sequence (Q15699 118-204 L144R) above, with R27L counted along it
# Chain of HOXA2 (Homo sapiens, UniProt O43364 129-215, R185K) (O43364 129-215 R185K): as the sequence (O43364 129-215 Y150S) above, with S22Y, R57K counted along it
# Chain of ALX4 (Q9H161 200-286 Q225E): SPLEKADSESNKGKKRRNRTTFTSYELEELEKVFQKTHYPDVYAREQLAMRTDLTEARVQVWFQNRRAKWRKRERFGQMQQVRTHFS
# Chain of MSX2 (Homo sapiens, UniProt P35548 130-214, F161Y) (P35548 130-214 F161Y): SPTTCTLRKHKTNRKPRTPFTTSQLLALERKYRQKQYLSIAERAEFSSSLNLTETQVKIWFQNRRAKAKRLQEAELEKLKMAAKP
# Chain of ALX1 (Homo sapiens, UniProt Q15699 118-204, L144V) (Q15699 118-204 L144V): as the sequence (Q15699 118-204 L144R) above, with R27V counted along it
# Chain of HOXA2 (Homo sapiens, UniProt O43364 129-215) (O43364 129-215): as the sequence (O43364 129-215 Y150S) above, with S22Y counted along it
# Chain of MSX2 (Homo sapiens, UniProt P35548 130-214) (P35548 130-214): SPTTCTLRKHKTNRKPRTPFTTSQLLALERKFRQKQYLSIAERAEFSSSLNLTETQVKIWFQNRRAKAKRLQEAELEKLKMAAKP
# Chain of MSX2 (Homo sapiens, UniProt P35548 130-214, R199I) (P35548 130-214 R199I): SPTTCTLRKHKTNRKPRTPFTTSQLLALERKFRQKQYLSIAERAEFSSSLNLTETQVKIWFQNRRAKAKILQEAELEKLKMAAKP
# Chain of HOXA2 (Homo sapiens, UniProt O43364 129-215, R185T) (O43364 129-215 R185T): as the sequence (O43364 129-215 Y150S) above, with S22Y, R57T counted along it
# Chain of SHOX (O15266 103-189 R173C): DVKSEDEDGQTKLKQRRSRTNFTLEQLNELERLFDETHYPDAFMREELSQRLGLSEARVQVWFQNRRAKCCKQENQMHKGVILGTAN
# Chain of ALX3 (Homo sapiens, UniProt O95076 139-225, L168Q) (O95076 139-225 L168Q): as the sequence (O95076 139-225 L168V) above, with V30Q counted along it
# Chain of HOXB6 (Homo sapiens, UniProt P17509 132-218) (P17509 132-218): as the sequence (P17509 132-218 K202E) above, with E71K counted along it
sequence,measurement,setting,value
AATTAAAC,binding signal,PRRX1 [1],"11.1 upbm affinity estimate (log intensity, higher = more binding, comparable within an allelic series)"
same,binding signal,ALX4,"12.8 upbm affinity estimate (log intensity, higher = more binding, comparable within an allelic series)"
same,binding signal,ALX1 [2],"11.3 upbm affinity estimate (log intensity, higher = more binding, comparable within an allelic series)"
same,binding signal,PAX4,"11.8 upbm affinity estimate (log intensity, higher = more binding, comparable within an allelic series)"
same,binding signal,SHOX,"9.29 upbm affinity estimate (log intensity, higher = more binding, comparable within an allelic series)"
same,binding signal,ALX1 [3],"11 upbm affinity estimate (log intensity, higher = more binding, comparable within an allelic series)"
same,binding signal,HESX1 [4],"8.69 upbm affinity estimate (log intensity, higher = more binding, comparable within an allelic series)"
same,binding signal,ALX3 [5],"10.2 upbm affinity estimate (log intensity, higher = more binding, comparable within an allelic series)"
same,binding signal,ALX3 [6],"9.91 upbm affinity estimate (log intensity, higher = more binding, comparable within an allelic series)"
same,binding signal,ALX1 [7],"12 upbm affinity estimate (log intensity, higher = more binding, comparable within an allelic series)"
ACGCCGGA,binding signal,PRRX1 [1],"9.29 upbm affinity estimate (log intensity, higher = more binding, comparable within an allelic series)"
same,binding signal,HOXA2 [8],"7.08 upbm affinity estimate (log intensity, higher = more binding, comparable within an allelic series)"
same,binding signal,HOXA2 [9],"10.3 upbm affinity estimate (log intensity, higher = more binding, comparable within an allelic series)"
same,binding signal,HOXA2 [10],"10.5 upbm affinity estimate (log intensity, higher = more binding, comparable within an allelic series)"
same,binding signal,PRRX1 [11],"9.34 upbm affinity estimate (log intensity, higher = more binding, comparable within an allelic series)"
same,binding signal,HOXA2 [12],"7.28 upbm affinity estimate (log intensity, higher = more binding, comparable within an allelic series)"
GGCCTACC,binding signal,PRRX1 [1],"9.31 upbm affinity estimate (log intensity, higher = more binding, comparable within an allelic series)"
same,binding signal,HOXD13 [13],"9.55 upbm affinity estimate (log intensity, higher = more binding, comparable within an allelic series)"
same,binding signal,HOXD13 [14],"9.49 upbm affinity estimate (log intensity, higher = more binding, comparable within an allelic series)"
same,binding signal,HOXD13 [15],"9.59 upbm affinity estimate (log intensity, higher = more binding, comparable within an allelic series)"
same,binding signal,PRRX1 [11],"9.37 upbm affinity estimate (log intensity, higher = more binding, comparable within an allelic series)"
GACGACGC,binding signal,PRRX1 [1],"9.47 upbm affinity estimate (log intensity, higher = more binding, comparable within an allelic series)"
same,binding signal,PRRX1 [11],"9.16 upbm affinity estimate (log intensity, higher = more binding, comparable within an allelic series)"
ACTGTTAT,binding signal,PRRX1 [1],"10.2 upbm affinity estimate (log intensity, higher = more binding, comparable within an allelic series)"
same,binding signal,PROP1 [16],"8.21 upbm affinity estimate (log intensity, higher = more binding, comparable within an allelic series)"
same,binding signal,PROP1 [17],"7.73 upbm affinity estimate (log intensity, higher = more binding, comparable within an allelic series)"
same,binding signal,PROP1 [18],"7.48 upbm affinity estimate (log intensity, higher = more binding, comparable within an allelic series)"
same,binding signal,PRRX1 [11],"11.4 upbm affinity estimate (log intensity, higher = more binding, comparable within an allelic series)"
AAATAATT,binding signal,PRRX1 [1],"11.1 upbm affinity estimate (log intensity, higher = more binding, comparable within an allelic series)"
same,binding signal,HOXB6 [19],"9.97 upbm affinity estimate (log intensity, higher = more binding, comparable within an allelic series)"
same,binding signal,HESX1 [20],"7.74 upbm affinity estimate (log intensity, higher = more binding, comparable within an allelic series)"
GAGCGGCC,binding signal,PRRX1 [1],"9.25 upbm affinity estimate (log intensity, higher = more binding, comparable within an allelic series)"
same,binding signal,PROP1 [16],"6.83 upbm affinity estimate (log intensity, higher = more binding, comparable within an allelic series)"
same,binding signal,PROP1 [17],"6.8 upbm affinity estimate (log intensity, higher = more binding, comparable within an allelic series)"
same,binding signal,PROP1 [18],"6.52 upbm affinity estimate (log intensity, higher = more binding, comparable within an allelic series)"
same,binding signal,PRRX1 [11],"9.59 upbm affinity estimate (log intensity, higher = more binding, comparable within an allelic series)"
GCCGGACC,binding signal,PRRX1 [1],"9.13 upbm affinity estimate (log intensity, higher = more binding, comparable within an allelic series)"
same,binding signal,HOXB6 [19],"8.9 upbm affinity estimate (log intensity, higher = more binding, comparable within an allelic series)"
same,binding signal,PRRX1 [11],"9.39 upbm affinity estimate (log intensity, higher = more binding, comparable within an allelic series)"
same,binding signal,HOXB6 [21],"8.93 upbm affinity estimate (log intensity, higher = more binding, comparable within an allelic series)"
GCCCGTCC,binding signal,PRRX1 [1],"9.26 upbm affinity estimate (log intensity, higher = more binding, comparable within an allelic series)"
same,binding signal,PROP1 [16],"6.49 upbm affinity estimate (log intensity, higher = more binding, comparable within an allelic series)"
same,binding signal,PROP1 [17],"6.5 upbm affinity estimate (log intensity, higher = more binding, comparable within an allelic series)"
same,binding signal,PROP1 [18],"6.38 upbm affinity estimate (log intensity, higher = more binding, comparable within an allelic series)"
same,binding signal,PRRX1 [11],"8.92 upbm affinity estimate (log intensity, higher = more binding, comparable within an allelic series)"
CATAAATC,binding signal,PRRX1 [1],"10.2 upbm affinity estimate (log intensity, higher = more binding, comparable within an allelic series)"
same,binding signal,HOXD13 [13],"10.7 upbm affinity estimate (log intensity, higher = more binding, comparable within an allelic series)"
same,binding signal,HOXD13 [14],"11.8 upbm affinity estimate (log intensity, higher = more binding, comparable within an allelic series)"
same,binding signal,HOXD13 [15],"11.5 upbm affinity estimate (log intensity, higher = more binding, comparable within an allelic series)"
same,binding signal,PRRX1 [11],"11.5 upbm affinity estimate (log intensity, higher = more binding, comparable within an allelic series)"
CCCCAATA,binding signal,PRRX1 [1],"9.73 upbm affinity estimate (log intensity, higher = more binding, comparable within an allelic series)"
same,binding signal,PRRX1 [11],"11 upbm affinity estimate (log intensity, higher = more binding, comparable within an allelic series)"
AATTATTG,binding signal,PRRX1 [1],"11.1 upbm affinity estimate (log intensity, higher = more binding, comparable within an allelic series)"
same,binding signal,MSX2 [22],"12.3 upbm affinity estimate (log intensity, higher = more binding, comparable within an allelic series)"
same,binding signal,ALX1 [3],"11.1 upbm affinity estimate (log intensity, higher = more binding, comparable within an allelic series)"
same,binding signal,MSX2 [23],"13.4 upbm affinity estimate (log intensity, higher = more binding, comparable within an allelic series)"
same,binding signal,HESX1 [4],"8.57 upbm affinity estimate (log intensity, higher = more binding, comparable within an allelic series)"
same,binding signal,ALX3 [6],"9.77 upbm affinity estimate (log intensity, higher = more binding, comparable within an allelic series)"
same,binding signal,MSX2 [24],"13.1 upbm affinity estimate (log intensity, higher = more binding, comparable within an allelic series)"
same,binding signal,HESX1 [20],"8.02 upbm affinity estimate (log intensity, higher = more binding, comparable within an allelic series)"
CTATAATC,binding signal,PRRX1 [1],"10.5 upbm affinity estimate (log intensity, higher = more binding, comparable within an allelic series)"
same,binding signal,CRX,"12.5 upbm affinity estimate (log intensity, higher = more binding, comparable within an allelic series)"
same,binding signal,PRRX1 [11],"12.5 upbm affinity estimate (log intensity, higher = more binding, comparable within an allelic series)"
CTTAATCA,binding signal,PRRX1 [1],"10.9 upbm affinity estimate (log intensity, higher = more binding, comparable within an allelic series)"
same,binding signal,PROP1 [16],"10.5 upbm affinity estimate (log intensity, higher = more binding, comparable within an allelic series)"
same,binding signal,PROP1 [17],"9.83 upbm affinity estimate (log intensity, higher = more binding, comparable within an allelic series)"
same,binding signal,PROP1 [18],"7.41 upbm affinity estimate (log intensity, higher = more binding, comparable within an allelic series)"
same,binding signal,PRRX1 [11],"13 upbm affinity estimate (log intensity, higher = more binding, comparable within an allelic series)"
CCGAACCC,binding signal,PRRX1 [1],"9.23 upbm affinity estimate (log intensity, higher = more binding, comparable within an allelic series)"
same,binding signal,PRRX1 [11],"9.29 upbm affinity estimate (log intensity, higher = more binding, comparable within an allelic series)"
